The structures appear in SMILES notation. Hit rate of the full screen: of about 52,000 compounds, about 1,700 (3.3%) were called active. The sample holds actives, similar compounds and a random draw of the others, so the mix is not that of the screen. Cut-off read from the data, not from the text of the source: active = survival mostly below about 52% (no sharp cut-off); inactive = mostly above about 56%.

The test system of this test is Wild type. Briefly: S. aureus survival, RN4220 and DeltatarO strains – OD600, teichoic acid synthesis inhibitors, primary screen (AID 463173). To be noted: S. aureus RN4220 wild type/DeltatarO growth, OD600, 18 h, stronger effect = lower value, screened at 18.75 µg/mL (by protocol).
In the case of `CC(=O)Nc1ccc(S(=O)(=O)N2CCC(Oc3ccc(-n4cnnn4)cc3)CC2)cc1`, the survival is 118% (inactive). With `Cc1ccc(CNC(=O)c2cnn3c(C)c(Cc4c(F)cccc4Cl)c(C)nc23)cc1`, the survival is 65% (inactive). On to `COc1cccc(/C=N/c2nc3ccccc3n2C)c1O`, for which the survival is 106% (inactive). As to `O=C(NC1CCCC1)c1ccc2c(=O)n(Cc3ccccc3)c(SCc3ccccc3F)nc2c1`, the survival was -3% (active). `O=C(c1ccco1)n1nc(-c2ccccc2)nc1NCc1ccc(Cl)cc1`: the survival was 85% (inactive). The result for `CC(C)CCNC(=O)c1cccc(-n2cnc3cccnc32)c1` reads 136% (inactive).

In the case of `Cc1ccc(S(=O)(=O)Nc2cccc(-c3ccc(N4CCCCC4)nn3)c2)s1`, the survival is 64% (inactive). The result for `COc1ccccc1C(=O)Nc1ccc(-c2cc(C(F)(F)F)nn2-c2ccccc2)cc1` reads 39% (inactive); that for `COc1cccc(-c2ccc3c(N)c(C(=O)c4ccc(Br)cc4)sc3n2)c1`, 38% (inactive). For `CCOc1ccccc1NC(=O)NCCn1c(=O)oc2ccc(C)cc21`, the survival is 79% (inactive).

Turning to `Cc1nn(Cc2ccccc2)c(C)c1NC(=O)c1cc(C(C)C)on1`, the survival is 77% (inactive). The result for `COc1ccc(-c2nc3ccccc3n3c(-c4ccc(OC)cc4)c4c(=O)n(C)c(=O)n(C)c4c23)cc1` reads 75% (inactive); that for `Cc1ccc(-n2ncc(C(=O)N3CCN(c4cccc(C)c4C)CC3)c2C2CCNCC2)c(C)c1`, 84% (inactive); that for `Cc1cc(F)ccc1NC(=O)Cn1cc(S(=O)(=O)NC(C)C)c(S(=O)(=O)NC(C)C)c1`, 73% (inactive). For the compound `COc1ccc(C(=O)/C=C/c2cn(CC(O)CN3CCCCCC3)c3ccccc23)cc1OC` (configuration not stated), the survival is 96% (inactive). As for `COc1ccc(CNC(=O)CSc2c3c(nc4ccc(Cl)cc24)CCCC3)cc1`, the survival is 76% (inactive). The result for `Cc1cccc(CNC(=O)Cc2csc3ccccc23)c1` reads 116% (inactive); that for `COc1ccc(CNC(=O)CSc2nc(-c3ccc(OC)c(OC)c3)cc(C(F)(F)F)n2)cc1`, 83% (inactive); that for `COc1ccc(S(=O)(=O)NCCc2cn3ccsc3n2)cc1OC`, -3% (active).

For `CCOc1ccc(Nc2c(S(=O)(=O)c3ccccc3)cnc3ccc(CC)cc23)cc1`, the survival was 4% (active). Take `Cc1cc(C)c(Cn2c3ccccc3c3cnn(CC(=O)NC4CCCCCC4)c(=O)c32)c(C)c1`: the survival was 127% (inactive). The result for `Cc1ccc(CNC(=O)c2c(C)oc3ncnc(N4CCOCC4)c23)cc1` reads -1% (active); that for `CCCN1CCN(c2nnc(-n3cccc3C(=O)Nc3cc(Cl)ccc3C)s2)CC1`, 82% (inactive); that for `Cc1cc(C)cc(NCc2nnc3n2CCCCC3)c1`, 85% (inactive). Then `COc1ccc(OC(C)C(=O)NCc2nc(-c3cccc(C)c3)no2)cc1` (configuration not stated), with 87% (inactive); and `CCCCCNC(=O)c1ccc2c(c1)ncn2-c1cccc(C)c1`, with -3% (active). As to `CCOC(=O)c1c(NC(=O)c2ccc(OCC)c(Br)c2)sc2c1CCCC2`, the survival is 67% (inactive). The result for `CC1=C(C(=O)OCC2CCCCC2)C(c2cccc(Cl)c2Cl)CC(=O)N1` (configuration not stated) reads 76% (inactive). Then `CCCn1cnc2cc(NCc3ccc(OC)cc3OC)ccc21`, with 63% (inactive); and `COc1ccc(-n2ccnc(NCc3cccs3)c2=O)cc1`, with -3% (active); and `CCOC(=O)CNC(=O)N1CCN(S(=O)(=O)c2ccc3c(ccn3C)c2)CC1`, with 0% (active). The result for `CC(C)(C)OC(=O)N1CCC(c2c(C(=O)NCCN3CCOCC3)cnn2-c2cccc(F)c2)CC1` reads 120% (inactive); that for `Cc1oc2ccc(O)c(CN3CCN(C)CC3)c2c1C(=O)Nc1cccc(C(F)(F)F)c1`, 92% (inactive).

Turning to `O=C(Nc1ccc(OC(F)(F)F)cc1)c1noc2c1CCCC2`, the survival was 86% (inactive). As for `O=C(Nc1cccc2cccnc12)c1cccc2ccccc12`, the survival was 1% (active). As for `CCc1nc2ccccc2n1CCCCOc1ccccc1C`, the survival was 24% (active). For `COc1ccc2c(CNCc3cccs3)c(C(=O)O)n(Cc3ccccc3F)c2c1`, the survival was 89% (inactive).

With `CCCCN(Cc1ccccc1)C(=O)c1oc(=O)c2ccccc2c1-c1ccc(C)cc1`, the survival was 0% (active). Then `O=C(C1CCCN(S(=O)(=O)c2ccc(Br)s2)C1)N1CCN(c2cccc(Cl)c2)CC1` (configuration not stated), with 73% (inactive).

Take `CCn1c(SCCN2CCCC2)nnc1C1CCCN(C(=O)c2ccc3c(c2)OCO3)C1` (configuration not stated): the survival was 114% (inactive). Then `CC1CCc2c(sc3ncnc(NCCOCCO)c23)C1` (configuration not stated), with 106% (inactive). In the case of `CC1CCCN(Cc2c(O)ccc3c(=O)c(-c4ccc(Cl)cc4)c(C(F)(F)F)oc23)C1` (configuration not stated), the survival is 71% (inactive).

Regarding `CC1C(=O)Nc2ccc(S(=O)(=O)Nc3ccccc3Br)cc2NC1=O` (configuration not stated), the survival is 89% (inactive). `Cc1ccc(-c2cc3ncc4c(n3n2)-c2cc(Cl)ccc2OC4)cc1`: the survival is 97% (inactive). Turning to `CCOc1cccc(C2Nc3ccccc3-c3cc(C)nn32)c1O` (configuration not stated), the survival was 145% (inactive).

Consider `COc1ccc(C)cc1NC(=O)C(=O)NCC1(c2ccccc2)CCCC1`, for which the survival was 94% (inactive).

On to `Fc1ccc(C(Nc2ccccc2Cl)c2nnc(-c3ccccc3Cl)o2)cc1` (configuration not stated), for which the survival is 89% (inactive).

On to `O=C(NCc1ccc(Cl)cc1)C(=O)NCC(c1cccs1)S(=O)(=O)c1ccc(Cl)cc1` (configuration not stated), for which the survival is 58% (inactive). Then `CCn1cc(C(=O)NCCCOC(C)C)c(=O)c2cc(S(=O)(=O)N3CCOCC3)ccc21`, with 131% (inactive). Then `C=CCN1C(=O)C(C)(C)N(C(C)=O)c2ccccc21`, with 121% (inactive); and `CC(=O)Nc1ccc(/C=C/c2nc(-c3ccccc3O)n(-c3ccccc3)n2)cc1`, with 86% (inactive); and `Cc1cccc(C(=O)Nc2nnc(S(=O)(=O)N3c4ccccc4CC3C)s2)c1` (configuration not stated), with 21% (inactive). For `Cc1ccccc1NC(=O)c1c(NC(=O)Cc2ccccc2)sc2c1CCC2`, the survival was 48% (inactive). Consider `NC(=S)N/N=C/c1ccccc1OCC(=O)O`, for which the survival was 96% (inactive). The result for `COc1ccccc1Nc1cc(C)nc2nc(-c3ccccc3)nn12` reads 14% (active); that for `COc1ccc(C)c2sc(N3CCN(C(=O)c4cccc(F)c4)CC3)nc12`, 133% (inactive); that for `CCN(CC)c1ccc(NC(=O)CCc2nc3cccnc3n2Cc2cccs2)c(C)c1`, 73% (inactive).

Source of the values: PubChem BioAssay AID463173 (ICCB-Longwood Screening Facility, Harvard Medical School, 2010).
